Among the data in the antibiotic and cytotoxicity screens of Wong et al. (2023) are cytotoxicity call values, retold here.

Out of some 39,000 compounds screened, about 3,300 (8.5%) were called active. The entries come from a sample that favours actives as a whole.

In this assay the test system is HepG2. The assay can be described thus: cytotoxicity call (relative viability < 0.9). The conditions noted are these: 10 µM.
In the case of `C[C@H]1CN([C@@H](C)CO)C(=O)c2cccc(NC(=O)c3cnccn3)c2O[C@H]1CN(C)Cc1ccccc1`, the cytotoxicity call was “inactive”.
Take `CCCCCCc1ccc(O)cc1O` [listing 2 of 2 here]: the cytotoxicity call is “inactive”.
For `CC(C)(C)c1c(C(C)(C)C)c1=O`, the cytotoxicity call was “inactive”.
On to `C[C@@H]1CN([C@@H](C)CO)C(=O)c2cccc(NC(=O)Nc3ccc4c(c3)OCO4)c2O[C@@H]1CN(C)Cc1ccc(Oc2ccccc2)cc1`, for which the cytotoxicity call was “inactive”.
Consider `C[C@H](CO)N1C[C@H](C)[C@H](CN(C)C(=O)Nc2ccc(-c3ccccc3)cc2)OCc2ccccc2-c2ccccc2C1=O`, for which the cytotoxicity call was “inactive”.
As to `C[C@@H]1CN([C@H](C)CO)C(=O)Cc2cc(NC(=O)Nc3ccc(C(F)(F)F)cc3)ccc2O[C@@H]1CN(C)C(=O)Nc1ccc(C(F)(F)F)cc1`, the cytotoxicity call is “active”.
As to `COc1ccc(NC(=O)Nc2ccc3c(c2)C(=O)N([C@H](C)CO)C[C@H](C)[C@@H](CN(C)Cc2ccncc2)OCCCC[C@@H](C)O3)cc1`, the cytotoxicity call was “inactive”.
Take `C[C@@H]1CN([C@@H](C)CO)C(=O)c2cccc(NC(=O)Nc3ccc(F)cc3)c2O[C@@H]1CN(C)S(C)(=O)=O`: the cytotoxicity call is “inactive”.
On to `C[C@@H]1CCCCO[C@@H](CN(C)CC2CC2)[C@H](C)CN([C@H](C)CO)C(=O)c2cc(NC(=O)Nc3ccc(F)cc3)ccc2O1`, for which the cytotoxicity call is “inactive”.
On to `CC1=NNC(=O)CC1`, for which the cytotoxicity call was “inactive”.
As to `O=C(C[C@H]1C=C[C@@H](NC(=O)CN2CCOCC2)[C@@H](CO)O1)NCc1cccc(F)c1`, the cytotoxicity call was “inactive”.
`C=CC1=C(C)c2cc3[nH]c(cc4nc(cc5[nH]c(cc1n2)c(C)c5CCC(=O)O)C(CCC(=O)O)=C4C)c(C)c3C=C`: the cytotoxicity call was “active”.
Next, `C[C@@H]1CN([C@H](C)CO)C(=O)c2cc(NC(=O)Nc3ccc(F)cc3)ccc2O[C@@H](C)CCCCO[C@@H]1CN(C)Cc1ccc(Cl)c(Cl)c1`: “inactive”; `O=C(/C=C/c1ccc(O)c(O)c1)O[C@H]1[C@H](O)C[C@](O)(C(=O)O)C[C@H]1OC(=O)/C=C/c1ccc(O)c(O)c1`: “inactive”; `O=C(CCCCCCC(=O)Nc1ccc([C@H]2O[C@@H](COc3ccccc3)C[C@H](c3ccccc3)O2)cc1)NO`: “inactive”.
As to `O=C(O)C1CCOCC1`, the cytotoxicity call is “inactive”.
For `CCCCCCc1ccc(O)cc1O` [listing 1 of 2 here], the cytotoxicity call is “active”.
Turning to `Cc1noc(C)c1NC(=O)Nc1ccc2c(c1)C(=O)N([C@@H](C)CO)C[C@@H](C)[C@@H](CN(C)Cc1ccc3c(c1)OCO3)OCCCC[C@H](C)O2`, the cytotoxicity call is “inactive”.
As for `COc1cc(C(=O)O[C@H]2CC[C@@]3(C)[C@@H]4CC[C@H]5[C@]6(O)C[C@H](O)[C@@]7(O)[C@@H](CN8C[C@@H](C)CC[C@H]8[C@@]7(C)O)[C@]6(O)C[C@@]53O[C@@]24O)cc(OC)c1OC`, the cytotoxicity call was “inactive”.
`C[C@H]1CN([C@@H](C)CO)C(=O)c2cc(NC(=O)Nc3ccccc3)ccc2O[C@H]1CN(C)Cc1ccc(Oc2ccccc2)cc1`: the cytotoxicity call was “inactive”.
For `CO[C@H](C(=O)[C@@H](O)[C@@H](C)O)[C@@H]1Cc2cc3cc(O[C@H]4C[C@@H](O[C@H]5C[C@@H](O)[C@H](O)[C@@H](C)O5)[C@@H](O)[C@@H](C)O4)c(C)c(O)c3c(O)c2C(=O)[C@H]1O[C@H]1C[C@@H](O[C@H]2C[C@@H](O[C@H]3C[C@](C)(O)[C@H](O)[C@@H](C)O3)[C@H](O)[C@@H](C)O2)[C@H](O)[C@@H](C)O1`, the cytotoxicity call was “active”.
For `Cc1cn2c3c(=O)n(C)c(=O)n(C)c3nc2n1CCN1CCOCC1`, the cytotoxicity call was “inactive”.
As to `Nc1c[nH]ccc1=O`, the cytotoxicity call was “inactive”.
With `C[C@@H]1CN([C@H](C)CO)C(=O)c2cc(NC(=O)Cc3ccccc3)ccc2O[C@@H](C)CCCCO[C@@H]1CN(C)CC1CCCCC1`, the cytotoxicity call is “inactive”.
In the case of `CC[C@H](C(=O)O)N1CCCC1`, the cytotoxicity call was “inactive”.
With `Cc1noc(C)c1S(=O)(=O)Nc1ccc2c(c1)C(=O)N([C@@H](C)CO)C[C@@H](C)[C@H](CN(C)Cc1ccc(C(F)(F)F)cc1)OCCCC[C@@H](C)O2`, the cytotoxicity call was “inactive”.
As for `C[C@H](CO)N1C[C@H](C)[C@H](CN(C)C)Oc2ccc(NS(=O)(=O)c3cn(C)cn3)cc2CC1=O`, the cytotoxicity call is “inactive”.
`C[C@H]1CN([C@@H](C)CO)C(=O)Cc2cc(NS(=O)(=O)c3ccccc3)ccc2O[C@H]1CN(C)S(=O)(=O)c1cn(C)cn1`: the cytotoxicity call was “inactive”.
As to `C[C@H]1CCCCO[C@@H](CN(C)Cc2ccc(C(F)(F)F)cc2)[C@@H](C)CN([C@@H](C)CO)C(=O)c2cc(NS(=O)(=O)c3cccs3)ccc2O1`, the cytotoxicity call is “inactive”.
For the compound `Cc1ccc(S(=O)(=O)N(C)C[C@@H]2OCCCC[C@H](C)Oc3ccc(NC(=O)c4ccccc4)cc3C(=O)N([C@H](C)CO)C[C@@H]2C)cc1`, the cytotoxicity call is “inactive”.
The same measure for `CO[C@H]1CN(C)C(=O)c2cc(NC(=O)Nc3cccc(Cl)c3)ccc2OC[C@@H](C)N(C(=O)Nc2c(C)noc2C)C[C@@H]1C`: “inactive”.
For the compound `Cc1ccc(S(=O)(=O)N(C)C[C@@H]2Oc3ccc(NS(C)(=O)=O)cc3C(=O)N([C@H](C)CO)C[C@@H]2C)cc1`, the cytotoxicity call is “inactive”.
For `COC(=O)[C@@H]1C[C@H](C#N)N[C@@H]1c1ccccn1`, the cytotoxicity call was “inactive”.
For `C[C@@H]1CCCCO[C@@H](CN(C)C(=O)NC2CCCCC2)[C@@H](C)CN([C@H](C)CO)C(=O)c2cc(NS(=O)(=O)c3ccc(F)cc3)ccc2O1`, the cytotoxicity call is “inactive”.
For `C[C@@H]1CCCCO[C@H](CN(C)C(=O)Nc2ccc(F)cc2)[C@@H](C)CN([C@H](C)CO)C(=O)c2cc(NS(=O)(=O)c3ccc(F)cc3)ccc2O1`, the cytotoxicity call is “inactive”.
For the compound `C[C@H]1CCCCO[C@H](CN(C)C(=O)Nc2ccc(C(F)(F)F)cc2)[C@@H](C)CN([C@@H](C)CO)C(=O)c2cc(NC(=O)Nc3ccccc3)ccc2O1`, the cytotoxicity call is “inactive”.
Regarding `C[C@@H]1COC(=O)[C@@H](NC(=O)OCC2c3ccccc3-c3ccccc32)CC=CC[C@H](CC(=O)NCCO)C(=O)N1`, the cytotoxicity call is “inactive”.
As for `O=C(N[C@@H](c1ccc(-c2ccccc2)cc1)c1cnccn1)C1CCN(Cc2ccc(Cl)c(Cl)c2)CC1`, the cytotoxicity call was “inactive”.
On to `COc1ccc(NC(=O)N(C)C[C@H]2Oc3ccc(NC(=O)CCCCCC(=O)Nc4ccccc4N)cc3CC(=O)N([C@H](C)CO)C[C@H]2C)cc1`, for which the cytotoxicity call is “inactive”.
Turning to `COc1cccc(NC(=O)N(C)C[C@H]2Oc3cc(C#Cc4ccncc4)ccc3S(=O)(=O)N([C@@H](C)CO)C[C@H]2C)c1`, the cytotoxicity call was “active”.
Turning to `C[C@@H]1CN([C@H](C)CO[Si](C)(C)C(C)(C)C)C(=O)c2cc(NC(=O)Nc3ccccc3)ccc2O[C@@H](C)CCCCO[C@H]1CN(C)S(=O)(=O)c1ccc(F)cc1`, the cytotoxicity call is “inactive”.
For the compound `C[C@@H]1CN([C@@H](C)CO)C(=O)c2cc(NS(=O)(=O)c3cn(C)cn3)ccc2O[C@@H]1CN(C)C(=O)Nc1ccccc1`, the cytotoxicity call is “inactive”.
Next, `COCC#Cc1ccc2c(c1)O[C@@H](CN(C)C(=O)CN(C)C)[C@H](C)CN([C@H](C)CO)S2(=O)=O`: “inactive”.
In the case of `CCCN1C[C@@H](C)[C@@H](OC)CN(C)C(=O)c2cc(NS(=O)(=O)c3cn(C)cn3)ccc2OC[C@H]1C`, the cytotoxicity call is “inactive”.
